Screens as filed in PubChem BioAssay.
In the library only some 1.2% were active in any assay of this set; here they are far more common.
GLA inh pH 4.5: qHTS Assay for Inhibitors of Human alpha-Galactosidase at pH 4.5; 230,000 tested, under 10 active; activity change, negative = inhibition, % at 105 µM; purified enzyme, 4-MU-alpha-Gal fluorescence, pH 4.5; Alpha-galactosidase A (Homo sapiens), P06280;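 further: 0% = full activity with enzyme and -100% = basal without enzyme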
Target sequence (P06280 whole entry, looked up): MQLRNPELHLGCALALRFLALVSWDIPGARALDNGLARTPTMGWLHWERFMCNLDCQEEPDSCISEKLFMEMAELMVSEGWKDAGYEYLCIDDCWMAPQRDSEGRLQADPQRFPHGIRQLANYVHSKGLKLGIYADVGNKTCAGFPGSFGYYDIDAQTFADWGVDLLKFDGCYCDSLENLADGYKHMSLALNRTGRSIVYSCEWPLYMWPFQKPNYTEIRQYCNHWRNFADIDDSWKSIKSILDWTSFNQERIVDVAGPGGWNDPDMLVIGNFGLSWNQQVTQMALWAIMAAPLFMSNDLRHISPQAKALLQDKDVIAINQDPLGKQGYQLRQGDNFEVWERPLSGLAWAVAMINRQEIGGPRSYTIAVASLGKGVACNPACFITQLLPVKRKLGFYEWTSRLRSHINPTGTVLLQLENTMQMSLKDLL
PKM2 activator: qHTS Assay for Activators of Human Muscle isoform 2 Pyruvate Kinase; purified PKM2, Kinase-Glo ATP luminescence, activation; response scale: 0% is enzyme alone, no compound; Potency, µM (top dose mostly 57.5 µM), for the others: top-dose activation, actives largely listed as activators; hit rate 0.34% among 260,000; further: potency means the concentration at half of the fitted maximal effect; on the % scale 0 is the no-effect control and ±100 the full control effect; nearly all actives have a fitted effect of over 55% in size
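ATP formation by purified human PK-M2, quantified via coupled luciferase luminescence after 1 h at room temperature with 0.1 mM ADP and 0.5 mM PEP final.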
HttQ103 aggreg: qHTS Multiplex Assay to Identify Dual Action Probes in a Cell Model of Huntington: Aggregate Formation (GFP); PC12 HttQ103-GFP aggregates, Acumen cytometry, 40 h; Potency, µM (doses to about 46.1 µM), inactives show at the top dose activity change, negative = inhibition, hits mostly inhibitors; hit rate 1.1% among 220,000; further: potency means the concentration at half of the fitted maximal effect; on the % scale 0 is the no-effect control and ±100 the full control effect; nearly all actives have a fitted effect of over 60% in size
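PC12/HTTQ103-GFP, ecdysone-inducible; teb 100 nM; cpd qHTS titration; GFP aggregates read on laser cytometer, Ex 488/Em 500-530 nm.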
HTT cytoprotect: qHTS Multiplex Assay to Identify Dual Action Probes in a Cell Model of Huntington: Cytoprotection (ATP) | PC12 HTT-Q103 induced, cytoprotection, ATP luminescence, 40 h | Potency, µM (titrated, usually from 56.4 µM), for inactives: cytoprotection (ATP increase), usual class: activators | AID 1471, 2008 | hit rate 0.14% among 230,000; further: potency means the concentration at half of the fitted maximal effect; % of control where 0% means no effect; nearly all actives have a fitted effect of over 45% in size
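Rat PC12, Q103 Htt exon1-GFP fusion, ecdysone promoter; tebufenozide inducer 100 nM final; compound titration; qHTS, 1500 cells/well; ATPlite luminescent read.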
aGal spleen mod: qHTS Assay for Inhibitors and Activators of Human alpha-Galactosidase From Spleen Homogenate; Alpha-galactosidase A (Homo sapiens), P06280; human spleen homogenate, 4MU-alpha-Gal fluorescence, 40 min; Potency, µM (doses to about 80 µM), without a hit: at the highest dose activity change, negative = inhibition, most hits filed as inhibitors; hit rate 0.008% among 240,000;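 further: potency means the concentration at half of the fitted maximal effect; 0% = enzyme with vehicle and -100% = no enzyme basal signal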
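Fluorogenic readout (Ex 365/Em 440 nm) of 4-methylumbelliferone released from 1 mM 4-MU-alpha-galactoside by spleen homogenate, 40 min at 37C, pH 5.0. Data normalized to no-enzyme and enzyme controls; Hill-equation AC50 from compound titrations.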
HeLa viability: Secondary assay for Activators of Human Pyruvate Kinase M2 isoform - Cell Titer Glo cytotoxicity assay; shares compounds with PKM2 activator; HeLa viability, CellTiter-Glo ATP luminescence, 24 h; activity change, negative = cytotoxicity, % at 57.5 µM; 230 tested, under 10 active; AID 1898, 2009; further: % of control where 0% means no effect
* hit, by the source's call; ? = inconclusive; . = no result shown; [ ] = another dose, or the depositor's remark. The call rests on the fitted dose curve; in most records, active means well fitted curve in the direction sought with a large enough effect; inconclusive means small, poorly fitted or top-dose-only effect, or another doubt; inactive means no such curve, though single readings can be large; an effect the other way counts as inactive or inconclusive.

SMILES | GLA inh pH 4.5 | PKM2 activator | HttQ103 aggreg | HTT cytoprotect | aGal spleen mod | HeLa viability
O=C1CN(S(=O)(=O)c2ccc3c(c2)OCCO3)CCN1S(=O)(=O)c1c(F)cccc1F | . | . | . | . | . | -13
Cc1ccc(C2CC(c3ccc(NS(C)(=O)=O)cc3)=NN2C(=O)c2ccco2)cc1 (configuration not stated) | 8 | ? | 2% | -13%[10 µM] | 9% | .
Cn1c(SCC(=O)N/N=C/C=C\c2ccco2)nc2ccccc21 | -2 | 7.1µM* | 9% | -1% | -12% | -3
O=C(CN1C(=O)N/C(=C\c2cccn2-c2cccc(C(=O)O)c2)C1=O)Nc1ccccc1F | . | . | . | . | . | -4
CCCCC[C@H](O)/C=C/C=C\C=C\[C@@H](O)C/C=C\CCCC(=O)O | -2 | . | . | 26% | 0% | .
CS(=O)(=O)N(CC(=O)Nc1cc(Cl)ccc1Cl)c1ccccc1Cl | -21 | 2% | 25%[9.22 µM] | 11% | -3% | .
C=Cc1ccccc1C=C | . | . | . | -1% | -8% | .
COC(=O)c1c(NC(=O)CCc2ccc(C)o2)sc(C)c1C | -10 | 7.9µM* | -10% | ? | 3% | -1
Cn1c(N)c(C(=O)CSc2ccc3c(c2)OCCO3)c(=O)n(C)c1=O | 2 | 3.5µM* | ? | -17% | -12% | 1
CC1CC(C)C[N+](=C2C=C(N3CCCC3)CC(C)(C)C2)C1 (configuration not stated) | 9 | 0% | ? | -58%[10 µM] | 1% | .
CCOc1ccc(C(=O)N2CCN(Cc3ccccc3)CC2)cc1 | 1 | 5.6µM* | -16% | -8% | 6% | 0
CCN1C(=O)c2cccc3c(S(=O)(=O)Nc4ccccc4)ccc1c23 | -26 | 4µM* | -31% | -60% | 1% | ?
Cc1ccc(NS(=O)(=O)c2cc3c4c(cccc4c2)C(=O)NC3=O)cc1C | -1 | 4µM* | -15%[9.22 µM] | -28%[10 µM] | 15% | ?
COC1=C(C(=O)c2ccccc2)C(=O)C2(CC=C(C)C)C[C@H](C(=O)OCC(F)(F)F)C(C)(C)[C@@]1(CC=C(C)C)C2=O (tested in a mixture with another compound) | -6 | . | . | ? | 2% | .
O=C(c1ccc2c(c1)OCCO2)N1CCN(S(=O)(=O)c2c(F)cccc2F)CC1 | . | . | . | . | . | ?
Cc1ccc(Cn2ncc3c4sc(C)cc4n(C)c3c2=O)cc1 | . | . | . | . | . | -2
COc1cccc(S(=O)(=O)N2CCN(S(=O)(=O)c3ccc4c(c3)OCCO4)CC2)c1 | . | . | . | . | . | 2
O=S(=O)(NCC1CN(S(=O)(=O)c2c(F)cccc2F)C1)c1ccc2c(c1)OCCO2 | . | . | . | . | . | -6
Cc1cc2c(s1)c1cnn(Cc3ccccc3Cl)c(=O)c1n2C | . | . | . | . | . | 2
CCCSS/C(CCO)=C(/C)N(C=O)Cc1cnc(C)nc1N | . | . | -13% | -19% | . | .
Nc1nc2ccc(S(=O)(=O)c3ccc4nc(N)sc4c3)cc2s1 | 0 | 14µM* | -5% | -11% | -4% | 0
O=c1cc(-c2ccccc2)oc2cc(O[C@@H]3O[C@H](CO)[C@@H](O)[C@H](O)[C@H]3O)c(O)c(O)c12 | -1 | . | . | -1%[1.9 µM] | -5% | .
CNCCCOc1ccc(Cl)cc1C(C)(C)C | -2 | 6% | -4%[9.22 µM] | -22% | 3% | .
CCOc1ccc(CN2CCN(C(=O)c3ccccc3)CC2)cc1 | 5 | 1% | -12% | 0% | -4% | .
CC(=O)C1=C(C)NC(SCC(N)=O)=C(C#N)C1c1ccco1 (configuration not stated) | 1 | 12% | -4% | -10% | 5% | .
COc1cc2c(cc1OC)C(C(=O)c1ccc(OC)c(OC)c1O)=NCC2 | 2 | . | . | -30% | 7% | .
Cc1cc2c(s1)c1cnn(Cc3ccc(F)cc3)c(=O)c1n2C | . | . | . | . | . | 6
COCO[C@H]([C@@H](C)C=C(Br)Br)[C@@H](C)COCc1ccc(OC)cc1 | . | . | . | . | 17% | .
Cc1cc2c(s1)c1cnn(Cc3ccc(S(C)(=O)=O)cc3)c(=O)c1n2C | . | . | . | . | . | -15
Cc1cc(C(=O)N/N=C/c2cc(Br)ccc2OC(=O)c2ccccc2Cl)n[nH]1 | 12 | ? | -16%[9.22 µM] | 8%[10 µM] | -3% | .
